Our source for the outcome values is PubChem BioAssay AID1053124 (Broad Institute, 2014).

The structures appear in SMILES notation. Measured potencies and affinities stand elsewhere. Calls of active or inactive are those of the source.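 How the source made its calls: active means cell killing whose fitted half-effect concentration is at most twice the top valid dose tested; inconclusive means flat curve with 30 to 70% killing, or a poor fit; inactive means effect in the rising direction, plus the rest.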

The test can be described thus: viability loss in A549 lung cells – cell-based, ATP luminescence, cherry-pick, set 2, cytotoxicity control, dose response (AID 1053124). Particulars: ATP luminescence (CellTiter-Glo), 72 h; series mostly up to 26 µM. A general note: ATP-based viability assays read luminescence as a measure of living cells.
`O=C(O)[C@@H]1CCCN1S(=O)(=O)c1cccc(S(=O)(=O)N2CCC[C@H]2C(=O)O)c1`: the compound was called inactive.

Turning to `Cc1cccn2c(=O)c3cc(C(=O)NCC4CCCO4)c(=N)n(CC4CCCO4)c3nc12` (centres undefined), the call was inactive.

`CSc1ccc(Cn2c(C)c(C(=O)NCc3cccc(Cl)c3)sc2=O)cc1`: the compound was called inactive.

For `CN1CCN(c2nc3ccccn3c(=O)c2/C=C(\C#N)S(=O)(=O)c2ccccc2)CC1`, the compound was classed as inactive.

`O=C(O)c1ccc(N2N=C(c3ccccc3)CC2c2ccccc2)cc1` (centres undefined): the call was inactive.

As to `O=C(CCCn1c(=O)c2sccc2n(Cc2cc(=O)n3ccccc3n2)c1=O)NCc1ccco1`, the call was inactive.

In the case of `CCOc1ccccc1N=c1oc2cc(O)ccc2cc1C(=O)NCC1CCCO1` (centres undefined), the result was inactive.

Turning to `CCCCN(CCCC)CC(O)Cn1c2ccccc2c(=O)c2ccccc21` (centres undefined), the compound was classed as inactive.

`O=C(O)c1ccc(N/N=C/c2ccc(-c3ccccc3Cl)o2)cc1`: the outcome was inactive.

`CCOC1=NN(c2ncc(C(F)(F)F)cc2Cl)C(=O)C1`: the compound was called inactive.

For the compound `CC(C)N1CCc2c(sc(NC(=O)Cc3ccccc3)c2C#N)C1`, the result was inactive.

Regarding `Cc1c(C(=O)NCc2cccc(C(F)(F)F)c2)sc(=O)n1Cc1ccc(C(=O)N(C)C)cc1`, the compound was called inactive.

With `CCn1c2ccccc2c(=O)c2ccccc21`, the call was inactive.

With `CCc1nc(SCC(=O)c2ccccc2)c2ccccc2n1`, the compound was called inactive.

For `CCCOc1ccccc1/C=C1\SC(N)=NC1=O`, the result was inactive.

As for `O=C(O)c1[nH]c2ccccc2c1C(c1cc(Br)ccc1O)c1c(C(=O)O)[nH]c2ccccc12`, the compound was classed as inactive.

For `CSc1ccc(Cl)c(C(=O)N2CCOc3ccccc32)c1`, the result was inactive.

For the compound `CCOc1ccc(C(=O)c2cc3ccc(O)cc3oc2=O)cc1`, the outcome was inactive.

For `CC1CCN(C(=O)COc2cccc3c2CCN(Cc2ccccc2)C3=O)CC1`, the compound was classed as inactive.

As to `CCNc1nc2nc3ccc(C)cn3c(=O)c2cc1C(=O)NCC1CCCO1` (centres undefined), the result was inactive.

`COc1ccccc1N1CCN(C2CCC(C)CC2)CC1` (centres undefined): the outcome was inactive.

Take `CC(=O)c1cc2ccc(O)cc2oc1=O`: the compound was classed as inactive.

With `CC1=C(C(=O)N2CCN(c3cc(C)ccc3C)CC2)C2(CCCCC2)OC1=O`, the outcome was inactive.

As to `COc1ccc(S(=O)(=O)N2CCCC2CNC(=O)C(=O)NC2CCCC2)cc1` (centres undefined), the result was inactive.

In the case of `CCc1cccc(C)c1NC(=S)NCc1ccc2c(c1)cc(C)n2C`, the outcome was inactive.

For `S=c1[nH]c2ccc(Cc3ccc4[nH]c(=S)[nH]c4c3)cc2[nH]1`, the result was inactive.

In the case of `C=CCn1c(=N)c(C#N)cc2c(=O)n3ccccc3nc21`, the result was inactive.

For `COc1ccc(C2CC(c3cccs3)=NN2c2nc(C)c(C(C)=O)s2)cc1OC` (centres undefined), the result was inactive.

Take `CC(=O)NNc1cc(N2CCOCC2)nc(N2CCOCC2)n1`: the result was inactive.

On to `CCOC(=O)C(NC(=O)c1ccccc1)(OCC1(CC)COC1)C(F)(F)F` (centres undefined), for which the compound was called inactive.

As for `CC(=O)OC[C@@H]1CN(Cc2ccccc2)C[C@H](n2cnc3c(N(C)C(C)C)ncnc32)O1`, the result was inactive.

As for `C/C(=N\NC(=O)CC#N)c1cc2ccc(O)cc2oc1=O`, the result was inactive.

As for `Cc1ccc(O)c(NC(=S)NC(=O)COc2ccc(Br)cc2)c1`, the compound was called inactive.

In the case of `O=c1oc2c(CN3CCCCC3)c(O)ccc2cc1-c1nc2ccccc2[nH]1`, the call was inactive.

With `COc1ccc(C2C3=C(CCCC3=O)N(CC(=O)O)C3=C2C(=O)CCC3)cc1`, the outcome was inactive.

As for `CCCN1CCc2c(sc(NC(=O)C3CCN(S(=O)(=O)c4cccs4)CC3)c2C(N)=O)C1`, the compound was classed as inactive.

Turning to `CCc1cccc(OC2OC(CO)C(O)C(O)C2NC(C)=O)c1` (centres undefined), the call was inactive.

Turning to `Cc1cccn2c(=O)c3cc(C#N)c(=NC(=O)c4cccs4)n(CC(C)C)c3nc12`, the compound was classed as inactive.

For `CCOC(=O)c1cc2c(=O)n3ccccc3nc2n(C(C)C)c1=NC(=O)c1ccco1`, the compound was classed as inactive.
